In PMC11006913:
Positions count from the first letter of the chain named.

Key:
Experiment in all cases: PBM; 200 nM protein, PBS
Settings in all cases: dsDNA, one strand shown
[1] = target: NKX2-5 (Homo sapiens, UniProt P52952 125-210, R139K)
[2] = target: T1, SIX6 (Homo sapiens, UniProt O95475 114-200, L167I)
T1 sequence: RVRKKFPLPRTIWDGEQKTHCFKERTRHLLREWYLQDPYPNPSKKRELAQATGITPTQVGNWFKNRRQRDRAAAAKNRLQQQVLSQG

[3] = target: T2, SIX6 (Homo sapiens, UniProt O95475 114-200, L143V)
T2 sequence: T1 sequence with L30V, I54L

[4] = target: T3, SIX6 (Homo sapiens, UniProt O95475 114-200, H141N)
T3 sequence: T1 sequence with H28N, I54L

[5] = target: T4, SIX6 (Homo sapiens, UniProt O95475 114-200, T165P)
T4 sequence: T1 sequence with T52P, I54L

[6] = target: T5, SIX6 (Homo sapiens, UniProt O95475 114-200, L167M)
T5 sequence: T1 sequence with I54M

[7] = target: T6, SIX6 (Homo sapiens, UniProt O95475 114-200, L143M)
T6 sequence: T1 sequence with L30M, I54L

[8] = target: T7, SIX6 (Homo sapiens, UniProt O95475 114-200, L143I)
T7 sequence: T1 sequence with L30I, I54L

[9] = target: T8, SIX6 (Homo sapiens, UniProt O95475 114-200, T165G)
T8 sequence: T1 sequence with T52G, I54L

[10] = target: T9, SIX6 (Homo sapiens, UniProt O95475 114-200, T139Q)
T9 sequence: T1 sequence with T26Q, I54L

[11] = target: ALX3 (Homo sapiens, UniProt O95076 139-225, N203Q)
[12] = target: T10, SIX6 (Homo sapiens, UniProt O95475 114-200, T165A)
T10 sequence: T1 sequence with T52A, I54L

[13] = target: T11, SIX6 (Homo sapiens, UniProt O95475 114-200, L167V)
T11 sequence: T1 sequence with I54V

[14] = target: ALX3 (Homo sapiens, UniProt O95076 139-225)
[15] = target: T12, SIX6 (Homo sapiens, UniProt O95475 114-200)
T12 sequence: T1 sequence with I54L

[16] = target: ALX3 (Homo sapiens, UniProt O95076 139-225, L168Q)
[17] = target: T13, SIX6 (Homo sapiens, UniProt O95475 114-200, T165I)
T13 sequence: T1 sequence with T52I, I54L

[18] = target: ALX3 (Homo sapiens, UniProt O95076 139-225, L168V)
[19] = target: ALX3 (Homo sapiens, UniProt O95076 139-225, N203S)
[20] = target: NKX2-5 (Homo sapiens, UniProt P52952 125-210)
[21] = target: HOXA4 (Homo sapiens, UniProt Q00056 201-287, W262R)
[22] = target: PRRX1 (Homo sapiens, UniProt P54821 80-166, F113S)
[23] = target: HOXA4 (Homo sapiens, UniProt Q00056 201-287, R217L)
[24] = target: T14, NKX2-6 (Homo sapiens, UniProt A6NCS4 118-204)
T14 sequence: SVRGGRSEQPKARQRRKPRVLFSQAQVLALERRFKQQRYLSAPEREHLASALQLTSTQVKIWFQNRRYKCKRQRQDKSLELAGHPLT

[25] = target: HOXA4 (Homo sapiens, UniProt Q00056 201-287)
[26] = target: T15, NKX2-6 (Homo sapiens, UniProt A6NCS4 118-204, F151L)
T15 sequence: T14 sequence with F34L

[27] = target: HOXA4 (Homo sapiens, UniProt Q00056 201-287, W262F)
[28] = target: PRRX1 (Homo sapiens, UniProt P54821 80-166)
[29] = target: T16, PAX4 (Homo sapiens, UniProt O43316 9-242, R200K)
T16 sequence: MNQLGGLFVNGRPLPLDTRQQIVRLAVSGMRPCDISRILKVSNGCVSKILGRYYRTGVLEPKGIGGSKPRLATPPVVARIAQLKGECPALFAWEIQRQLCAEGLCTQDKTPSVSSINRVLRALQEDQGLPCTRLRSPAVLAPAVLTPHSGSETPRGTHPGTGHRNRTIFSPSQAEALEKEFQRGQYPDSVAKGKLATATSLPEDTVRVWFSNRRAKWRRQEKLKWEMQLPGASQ

[30] = target: T17, PAX4 (Homo sapiens, UniProt O43316 9-242)
T17 sequence: T16 sequence with K192R

[31] = target: T18, NKX2-6 (Homo sapiens, UniProt A6NCS4 118-204, R150C)
T18 sequence: T14 sequence with R33C

[32] = target: HOXD13 (Homo sapiens, UniProt P35453 263-343, T313R)
[33] = target: T19, PAX4 (Homo sapiens, UniProt O43316 9-242, R200Q)
T19 sequence: T16 sequence with K192Q

[34] = target: HOXD13 (Homo sapiens, UniProt P35453 263-343)
[35] = target: T20, PAX4 (Homo sapiens, UniProt O43316 9-242, F177V)
T20 sequence: T16 sequence with F169V, K192R

[36] = target: T21, PAX4 (Homo sapiens, UniProt O43316 9-242, F177Y)
T21 sequence: T16 sequence with F169Y, K192R

[37] = target: HOXD13 (Homo sapiens, UniProt P35453 263-343, T313A)
[38] = target: T22, PAX4 (Homo sapiens, UniProt O43316 9-242, R227W)
T22 sequence: T16 sequence with K192R, R219W

[39] = target: HOXB6 (Homo sapiens, UniProt P17509 132-218, K202E)
[40] = target: HOXB6 (Homo sapiens, UniProt P17509 132-218)
[41] = target: ALX4 (Homo sapiens, UniProt Q9H161 200-286)
[42] = target: ALX4 (Homo sapiens, UniProt Q9H161 200-286, Q225E)
[43] = target: HOXA7 (Homo sapiens, UniProt P31268 116-202)
[44] = target: HOXA7 (Homo sapiens, UniProt P31268 116-202, W177C)
HOXA7 (Homo sapiens, UniProt P31268 116-202, W177C), sequence (P31268 116-202 W177C): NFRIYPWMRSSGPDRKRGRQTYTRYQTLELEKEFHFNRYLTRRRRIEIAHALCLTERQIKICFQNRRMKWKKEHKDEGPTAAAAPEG

NKX2-5 (Homo sapiens, UniProt P52952 125-210, R139K), sequence (P52952 125-210 R139K): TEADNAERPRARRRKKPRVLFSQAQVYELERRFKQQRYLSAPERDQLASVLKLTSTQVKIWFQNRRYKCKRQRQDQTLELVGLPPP
NKX2-5 (Homo sapiens, UniProt P52952 125-210), sequence (P52952 125-210): as the sequence (P52952 125-210 R139K) above, with K15R counted along it
PRRX1 (Homo sapiens, UniProt P54821 80-166), sequence (P54821 80-166): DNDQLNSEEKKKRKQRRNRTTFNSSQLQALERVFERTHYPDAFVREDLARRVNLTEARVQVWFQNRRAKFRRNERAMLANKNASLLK
PRRX1 (Homo sapiens, UniProt P54821 80-166, F113S), sequence (P54821 80-166 F113S): as the sequence (P54821 80-166) above, with F34S counted along it
ALX4 (Homo sapiens, UniProt Q9H161 200-286), sequence (Q9H161 200-286): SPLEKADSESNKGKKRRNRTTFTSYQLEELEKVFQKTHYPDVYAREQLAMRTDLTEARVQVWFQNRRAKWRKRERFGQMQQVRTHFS
HOXD13 (Homo sapiens, UniProt P35453 263-343), sequence (P35453 263-343): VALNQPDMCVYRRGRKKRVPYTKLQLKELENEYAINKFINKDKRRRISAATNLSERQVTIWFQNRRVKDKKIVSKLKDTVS
HOXA4 (Homo sapiens, UniProt Q00056 201-287, W262R), sequence (Q00056 201-287 W262R): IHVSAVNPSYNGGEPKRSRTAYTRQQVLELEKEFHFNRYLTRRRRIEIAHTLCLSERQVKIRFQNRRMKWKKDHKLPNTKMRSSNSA
ALX3 (Homo sapiens, UniProt O95076 139-225, N203S), sequence (O95076 139-225 N203S): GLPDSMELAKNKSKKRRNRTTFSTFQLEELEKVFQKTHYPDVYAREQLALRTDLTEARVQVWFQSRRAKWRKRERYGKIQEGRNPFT
HOXA7 (Homo sapiens, UniProt P31268 116-202), sequence (P31268 116-202): as the sequence (P31268 116-202 W177C) above, with C62W counted along it
HOXD13 (Homo sapiens, UniProt P35453 263-343, T313R), sequence (P35453 263-343 T313R): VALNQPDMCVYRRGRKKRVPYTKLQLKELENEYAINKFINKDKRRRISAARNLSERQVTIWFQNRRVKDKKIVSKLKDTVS
HOXA4 (Homo sapiens, UniProt Q00056 201-287), sequence (Q00056 201-287): as the sequence (Q00056 201-287 W262R) above, with R62W counted along it
ALX3 (Homo sapiens, UniProt O95076 139-225, L168V), sequence (O95076 139-225 L168V): as the sequence (O95076 139-225 N203S) above, with L30V, S65N counted along it
HOXA4 (Homo sapiens, UniProt Q00056 201-287, R217L), sequence (Q00056 201-287 R217L): as the sequence (Q00056 201-287 W262R) above, with R17L, R62W counted along it
ALX3 (Homo sapiens, UniProt O95076 139-225), sequence (O95076 139-225): as the sequence (O95076 139-225 N203S) above, with S65N counted along it
HOXB6 (Homo sapiens, UniProt P17509 132-218), sequence (P17509 132-218): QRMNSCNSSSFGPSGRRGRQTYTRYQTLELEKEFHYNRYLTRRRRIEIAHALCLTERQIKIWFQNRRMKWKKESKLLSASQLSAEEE
HOXA4 (Homo sapiens, UniProt Q00056 201-287, W262F), sequence (Q00056 201-287 W262F): as the sequence (Q00056 201-287 W262R) above, with R62F counted along it
ALX3 (Homo sapiens, UniProt O95076 139-225, L168Q), sequence (O95076 139-225 L168Q): as the sequence (O95076 139-225 N203S) above, with L30Q, S65N counted along it
HOXB6 (Homo sapiens, UniProt P17509 132-218, K202E), sequence (P17509 132-218 K202E): as the sequence (P17509 132-218) above, with K71E counted along it
HOXD13 (Homo sapiens, UniProt P35453 263-343, T313A), sequence (P35453 263-343 T313A): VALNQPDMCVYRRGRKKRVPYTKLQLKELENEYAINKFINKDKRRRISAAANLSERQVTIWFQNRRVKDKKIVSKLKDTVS
ALX3 (Homo sapiens, UniProt O95076 139-225, N203Q), sequence (O95076 139-225 N203Q): as the sequence (O95076 139-225 N203S) above, with S65Q counted along it
ALX4 (Homo sapiens, UniProt Q9H161 200-286, Q225E), sequence (Q9H161 200-286 Q225E): as the sequence (Q9H161 200-286) above, with Q26E counted along it

In the case of CCCCTGCG, the binding signal [1] is reported as 8.68 upbm affinity estimate (log intensity, higher = more binding, comparable within an allelic series), the binding signal [2] is reported as 8.92 upbm affinity estimate (log intensity, higher = more binding, comparable within an allelic series) and the binding signal [3] is reported as 8.67 upbm affinity estimate (log intensity, higher = more binding, comparable within an allelic series). For the same sequence, the binding signal [4] was 8.89 upbm affinity estimate (log intensity, higher = more binding, comparable within an allelic series), the binding signal [5] was 8.67 upbm affinity estimate (log intensity, higher = more binding, comparable within an allelic series) and the binding signal [6] was 8.87 upbm affinity estimate (log intensity, higher = more binding, comparable within an allelic series). For the same sequence, the binding signal [7] was 8.77 upbm affinity estimate (log intensity, higher = more binding, comparable within an allelic series), the binding signal [8] was 8.85 upbm affinity estimate (log intensity, higher = more binding, comparable within an allelic series) and the binding signal [9] was 8.87 upbm affinity estimate (log intensity, higher = more binding, comparable within an allelic series). For the same sequence, the binding signal [10] was 8.92 upbm affinity estimate (log intensity, higher = more binding, comparable within an allelic series), the binding signal [11] was 7.65 upbm affinity estimate (log intensity, higher = more binding, comparable within an allelic series) and the binding signal [12] was 8.91 upbm affinity estimate (log intensity, higher = more binding, comparable within an allelic series). The binding signal [13] was 8.9 upbm affinity estimate (log intensity, higher = more binding, comparable within an allelic series), the binding signal [14] was 7.85 upbm affinity estimate (log intensity, higher = more binding, comparable within an allelic series) and the binding signal [15] was 8.87 upbm affinity estimate (log intensity, higher = more binding, comparable within an allelic series). The binding signal [16] was 7.61 upbm affinity estimate (log intensity, higher = more binding, comparable within an allelic series), the binding signal [17] was 8.84 upbm affinity estimate (log intensity, higher = more binding, comparable within an allelic series) and the binding signal [18] was 7.71 upbm affinity estimate (log intensity, higher = more binding, comparable within an allelic series). For the same sequence, the binding signal [19] was 7.66 upbm affinity estimate (log intensity, higher = more binding, comparable within an allelic series) and the binding signal [20] was 8.4 upbm affinity estimate (log intensity, higher = more binding, comparable within an allelic series).

With GTCTAGAC the binding signal [1] was 9.21 upbm affinity estimate (log intensity, higher = more binding, comparable within an allelic series), the binding signal [21] was 9.98 upbm affinity estimate (log intensity, higher = more binding, comparable within an allelic series) and the binding signal [22] was 9.59 upbm affinity estimate (log intensity, higher = more binding, comparable within an allelic series). The binding signal [23] was 10.1 upbm affinity estimate (log intensity, higher = more binding, comparable within an allelic series), the binding signal [24] was 10.1 upbm affinity estimate (log intensity, higher = more binding, comparable within an allelic series) and the binding signal [25] was 9.99 upbm affinity estimate (log intensity, higher = more binding, comparable within an allelic series). The binding signal [26] was 9.52 upbm affinity estimate (log intensity, higher = more binding, comparable within an allelic series), the binding signal [27] was 10 upbm affinity estimate (log intensity, higher = more binding, comparable within an allelic series) and the binding signal [28] was 9.88 upbm affinity estimate (log intensity, higher = more binding, comparable within an allelic series). For the same sequence, the binding signal [20] was 9.52 upbm affinity estimate (log intensity, higher = more binding, comparable within an allelic series).

In the case of CGGTGGGC, the binding signal [1] is reported as 9.02 upbm affinity estimate (log intensity, higher = more binding, comparable within an allelic series), the binding signal [29] is reported as 9.41 upbm affinity estimate (log intensity, higher = more binding, comparable within an allelic series) and the binding signal [30] is reported as 9.5 upbm affinity estimate (log intensity, higher = more binding, comparable within an allelic series). For the same sequence, the binding signal [31] was 9.22 upbm affinity estimate (log intensity, higher = more binding, comparable within an allelic series), the binding signal [32] was 9.46 upbm affinity estimate (log intensity, higher = more binding, comparable within an allelic series) and the binding signal [33] was 9.39 upbm affinity estimate (log intensity, higher = more binding, comparable within an allelic series). The binding signal [34] was 9.53 upbm affinity estimate (log intensity, higher = more binding, comparable within an allelic series), the binding signal [35] was 9.14 upbm affinity estimate (log intensity, higher = more binding, comparable within an allelic series) and the binding signal [36] was 9.14 upbm affinity estimate (log intensity, higher = more binding, comparable within an allelic series). The binding signal [37] was 9.44 upbm affinity estimate (log intensity, higher = more binding, comparable within an allelic series), the binding signal [38] was 9.26 upbm affinity estimate (log intensity, higher = more binding, comparable within an allelic series) and the binding signal [20] was 9.07 upbm affinity estimate (log intensity, higher = more binding, comparable within an allelic series).

For TCACTTAA, the binding signal [1] was 12.2 upbm affinity estimate (log intensity, higher = more binding, comparable within an allelic series), the binding signal [39] was 9.72 upbm affinity estimate (log intensity, higher = more binding, comparable within an allelic series) and the binding signal [24] was 13.4 upbm affinity estimate (log intensity, higher = more binding, comparable within an allelic series). For the same sequence, the binding signal [26] was 10.6 upbm affinity estimate (log intensity, higher = more binding, comparable within an allelic series), the binding signal [20] was 12.3 upbm affinity estimate (log intensity, higher = more binding, comparable within an allelic series) and the binding signal [40] was 10.7 upbm affinity estimate (log intensity, higher = more binding, comparable within an allelic series).

CGCCTACC was tested, and the binding signal [1] was 8.86 upbm affinity estimate (log intensity, higher = more binding, comparable within an allelic series), the binding signal [22] was 9.18 upbm affinity estimate (log intensity, higher = more binding, comparable within an allelic series) and the binding signal [28] was 8.83 upbm affinity estimate (log intensity, higher = more binding, comparable within an allelic series). The binding signal [20] was 8.84 upbm affinity estimate (log intensity, higher = more binding, comparable within an allelic series).

AGCCGGGG was tested, and the binding signal [1] was 9.08 upbm affinity estimate (log intensity, higher = more binding, comparable within an allelic series), the binding signal [41] was 8.22 upbm affinity estimate (log intensity, higher = more binding, comparable within an allelic series) and the binding signal [42] was 8.28 upbm affinity estimate (log intensity, higher = more binding, comparable within an allelic series). The binding signal [20] was 9.03 upbm affinity estimate (log intensity, higher = more binding, comparable within an allelic series).

With ACCGGTCC the binding signal [1] was 8.75 upbm affinity estimate (log intensity, higher = more binding, comparable within an allelic series), the binding signal [43] was 8.49 upbm affinity estimate (log intensity, higher = more binding, comparable within an allelic series) and the binding signal [44] was 8.3 upbm affinity estimate (log intensity, higher = more binding, comparable within an allelic series). The binding signal [20] was 8.88 upbm affinity estimate (log intensity, higher = more binding, comparable within an allelic series).
